PubChem BioAssay AID1159580 (chemical genetic matrix, 2015)
The whole screen tested about 5,500 compounds, of which about 2,000 (36%) were called active. Another 18% or so got no clear call; they are omitted. No stated cut-off is given here; in the data, active means normalized growth mostly below about 0.91 (no sharp cut-off); inconclusive means no clear call, values can overlap the other calls; inactive means mostly above about 0.92. This is one part of the list.

Experiment: chemical genetic growth profiling, strain panel (AID 1159580);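 further: tested at 20 µM; growth read once vehicle control cultures reached saturation at 30 °C; 1 = growth at the plate median or of vehicle wells; lower values mean less growth of the strain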
Conditions: S. cerevisiae deletion strains, growth OD

Measured: normalized growth

COc1ccc2c(c1)c(CC(=O)O)c(C)n2C(=O)c1ccccc1
inactive: locus YAL040C, strain CLN3, active compounds read low 1.03 | locus YDR150W, strain NUM1, active compounds read low 0.99 | locus YDR363W, strain ESC2, active compounds read low 1.04 | locus YER002W, strain NOP16, active compounds read low 1 | locus YGR078C, strain PAC10, active compounds read low 1.03 | locus YGR229C, strain SMI1, active compounds read low 1.02 | locus YNL153C, strain GIM3, active compounds read low 0.986 | locus YNL175C, strain NOP13, active compounds read low 1.02 | locus YNL197C, strain WHI3, active compounds read low 1.01 | locus YNL224C, strain SQS1, active compounds read low 1.02 | locus YOR083W, strain WHI5 (second series), active compounds read low 1.03 | locus YPL055C, strain LGE1, active compounds read low 1 | locus YPL241C, strain CIN2, active compounds read low 0.998
